Measurements as given in ChEMBL document CHEMBL3988442, “University of Dundee, Small-Polar-MMV Screening Library” (2021).

Molecular target: T1, Methionyl-tRNA synthetase, putative (Leishmania donovani (strain BPK282A1)) (UniProt E9BF75)
T1 sequence (whole entry): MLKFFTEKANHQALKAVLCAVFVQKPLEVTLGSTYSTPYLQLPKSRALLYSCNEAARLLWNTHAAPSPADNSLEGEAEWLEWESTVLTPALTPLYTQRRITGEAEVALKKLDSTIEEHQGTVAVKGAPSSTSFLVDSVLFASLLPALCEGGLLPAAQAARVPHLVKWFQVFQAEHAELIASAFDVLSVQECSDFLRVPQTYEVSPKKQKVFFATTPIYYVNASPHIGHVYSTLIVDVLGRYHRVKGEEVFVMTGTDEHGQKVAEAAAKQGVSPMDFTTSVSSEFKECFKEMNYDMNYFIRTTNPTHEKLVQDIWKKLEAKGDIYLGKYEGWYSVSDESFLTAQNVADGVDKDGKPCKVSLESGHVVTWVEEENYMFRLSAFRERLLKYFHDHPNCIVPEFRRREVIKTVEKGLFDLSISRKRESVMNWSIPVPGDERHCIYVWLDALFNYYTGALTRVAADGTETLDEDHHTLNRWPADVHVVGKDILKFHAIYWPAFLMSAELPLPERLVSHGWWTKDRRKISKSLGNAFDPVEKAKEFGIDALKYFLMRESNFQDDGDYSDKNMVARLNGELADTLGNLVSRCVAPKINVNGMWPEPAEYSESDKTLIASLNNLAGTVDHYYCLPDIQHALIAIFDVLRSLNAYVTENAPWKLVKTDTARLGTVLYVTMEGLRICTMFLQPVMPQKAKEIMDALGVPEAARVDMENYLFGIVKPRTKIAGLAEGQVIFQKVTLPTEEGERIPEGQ
Assay: Leishmania donovani Methionine tRNA synthetase (LdMetRS):v7. Dose response assay
Type: functional
Set-up: conc 80 nM, time 150 minutes

SMILES: Cc1ccc(N2CCC3(CN(Cc4ccncc4)CCC3(F)F)C2)nn1 (stereo not drawn)
- PXC50 (MAX_EFFECT 9.977324263): < 4
- PXC50 (MAX_EFFECT 11.58878505): < 4

SMILES: CC(C)C[C@H]1COc2ccccc2C(c2ccccc2)=N1
- PXC50 (MAX_EFFECT 7.8891258): < 4
- PXC50 (MAX_EFFECT 10.97308489): < 4

SMILES: COC(=O)CCNc1nc(CN2CCCCC2)nc2sc3c(c12)CCC3
- PXC50 (MAX_EFFECT 7.808564232): < 4.31
- PXC50 (MAX_EFFECT 7.888040712): < 4

SMILES: O=C(NCC1CCCCN1C(=O)c1cccc2ccccc12)c1ccccc1 (stereo not drawn)
- PXC50 (BOTTOM 0.770786067, HILLSLOPE 2.128077678, MAX_EFFECT 96.73659674, TOP 102.5562093): 4.68
- PXC50 (BOTTOM 1.426381969, HILLSLOPE 1.713383958, MAX_EFFECT 97.20930233, TOP 108.6916663): 4.55

SMILES: Cc1sc(C)c(C(F)(F)F)c1CNCCCNc1cc(=O)c2ccccc2[nH]1
- PXC50 (BOTTOM -1.155419978, HILLSLOPE 1.172834864, MAX_EFFECT 100.9302326, TOP 101.3032533): 5.58
- PXC50 (BOTTOM -1.471807315, HILLSLOPE 1.111829353, MAX_EFFECT 101.8648019, TOP 104.5162556): 5.56

SMILES: Cc1sc2nc(-c3cccnc3)nc(N3CCCC(CO)C3)c2c1C (stereo not drawn)
- PXC50 (BOTTOM 0.693465662, HILLSLOPE 1.473836838, MAX_EFFECT 56.47668394, TOP 100.0): 4.07
- PXC50 (BOTTOM -1.655591932, HILLSLOPE 1.509629481, MAX_EFFECT 54.25531915, TOP 100.0): 4.06

SMILES: Nc1nc(CSc2nnc[nH]2)nc2sc3c(c12)CCCC3
- PXC50 (MAX_EFFECT 21.33333333): < 4
- PXC50 (MAX_EFFECT 26.98412698): < 4

SMILES: Cc1nc(NCC2COCCO2)c2c3c(sc2n1)CCC3 (stereo not drawn)
- PXC50 (MAX_EFFECT 5.303030303): < 4
- PXC50 (MAX_EFFECT 6.632653061): < 4

SMILES: COCC(C)NC(=O)c1ccc2ccc(N3CCN(S(C)(=O)=O)CC3)n2c1 (stereo not drawn)
- PXC50 (BOTTOM 3.011130377, HILLSLOPE 1.725207909, MAX_EFFECT 55.66037736, TOP 58.49588417): 4.74
- PXC50 (MAX_EFFECT 48.85844749): < 4

SMILES: CCc1ccc(CN(C)Cc2nc(N)c3c(C)c(C)sc3n2)cc1
- PXC50 (MAX_EFFECT 28.57142857): < 4
- PXC50 (MAX_EFFECT 30.4): < 4

SMILES: CCOC(=O)c1sc2nc(C)nc(NC3CCCCC3)c2c1C
- PXC50 (MAX_EFFECT 13.06532663): < 4
- PXC50 (MAX_EFFECT 16.95331695): < 4

SMILES: N#Cc1cccc(Nc2nccc(N3CCC(NS(=O)(=O)c4cccc(C#N)c4)CC3)n2)c1
- PXC50 (MAX_EFFECT 35.34883721): < 4
- PXC50 (MAX_EFFECT 46.85314685): < 4

SMILES: Cc1nc(NCCCNS(C)(=O)=O)c2c3c(sc2n1)CCC3
- PXC50 (MAX_EFFECT 6.914893617): < 4
- PXC50 (MAX_EFFECT 9.844559585): < 4

SMILES: COc1cc(C(=O)NC2CCCC2)cn2c(N3CCN(S(C)(=O)=O)CC3)ccc12
- PXC50 (BOTTOM 3.193013855, HILLSLOPE 0.707285439, MAX_EFFECT 58.33333333, TOP 100.0): 4.17
- PXC50 (BOTTOM -2.394752883, HILLSLOPE 0.813527414, MAX_EFFECT 65.35087719, TOP 100.0): 4.43

SMILES: Cc1nc(N2CCN(c3ncccn3)CC2)c2c3c(sc2n1)CCC3
- PXC50 (MAX_EFFECT 14.75409836): < 4
- PXC50 (MAX_EFFECT 18.71657754): < 4

SMILES: COCCNc1nc(CN2CCCC2)nc2sc3c(c12)CCCC3
- PXC50 (MAX_EFFECT 13.54166667): < 4
- PXC50 (MAX_EFFECT 14.03508772): < 4

SMILES: COC(=O)CN(C)c1nc(-c2cccs2)nc2sc(C)c(C)c12
- PXC50 (MAX_EFFECT 23.66412214): < 4
- PXC50 (MAX_EFFECT 24.93702771): < 4

SMILES: COC(=O)c1sc2nc(C)nc(N(C)Cc3cccnc3)c2c1C
- PXC50 (MAX_EFFECT 13.66120219): < 4
- PXC50 (MAX_EFFECT 13.90374332): < 4

SMILES: COc1ccccc1C1(CNc2nnc(C)c(C)c2C#N)CCOCC1
- PXC50 (MAX_EFFECT 9.85915493): < 4
- PXC50 (MAX_EFFECT 18.33333333): < 4

SMILES: Cc1nc(N[C@H](C(=O)O)C(C)C)c2c3c(sc2n1)CCCC3
- PXC50 (MAX_EFFECT 7.978723404): < 4
- PXC50 (MAX_EFFECT 8.29015544): < 4

SMILES: OB1OC(CN2CCOCC2)c2ccccc21 (stereo not drawn)
- PXC50 (MAX_EFFECT 9.245283019): < 4
- PXC50 (MAX_EFFECT 9.589041096): < 4

SMILES: O=C(NCC1(O)CCCCC1)c1cc(=O)c2cc[nH]c(=O)c2o1
- PXC50 (MAX_EFFECT 6.333973129): < 4
- PXC50 (MAX_EFFECT 9.409888357): < 4

SMILES: Cc1nc(N2CCC(C(N)=O)CC2)c2c3c(sc2n1)CC(C)CC3 (stereo not drawn)
- PXC50 (MAX_EFFECT 5.852417303): < 4
- PXC50 (MAX_EFFECT 9.319899244): < 4

SMILES: Cc1nc(N2CCCC(O)C2)c2c3c(sc2n1)CCCC3 (stereo not drawn)
- PXC50 (MAX_EFFECT 9.649122807): < 4
- PXC50 (MAX_EFFECT 16.66666667): < 4

SMILES: FC1(F)CCN(Cc2ccccn2)CC12CCN(c1cnccn1)C2 (stereo not drawn)
- PXC50 (MAX_EFFECT 7.476635514): < 4
- PXC50 (MAX_EFFECT 8.163265306): < 4

SMILES: COCCN1CCN(c2ccc3ccc(C(=O)NC4CC4)cn23)CC1
- PXC50 (MAX_EFFECT 43.53741497): < 4
- PXC50 (MAX_EFFECT 48.22429907): < 4

SMILES: Cc1nc(N2CCC3(CC2)OCCO3)c2c(-c3cccs3)csc2n1
- PXC50 (MAX_EFFECT 10.43256997): < 4
- PXC50 (MAX_EFFECT 13.35012594): < 4

SMILES: Nc1noc2ccc(-c3cnc4ccc(NC5CCOCC5)nn34)cc12
- PXC50 (MAX_EFFECT 17.30279898): < 4
- PXC50 (MAX_EFFECT 20.1754386): < 4

SMILES: CC(C)C[C@H](N)COc1ccc(OC(F)(F)F)c(F)c1
- PXC50 (MAX_EFFECT 10.87420043): < 4
- PXC50 (MAX_EFFECT 10.97308489): < 4
